From the supplement of paper PMC10646978
± gives the standard deviation.

Experiments:
Conditions in all cases: modulator concentration 10 µM
[1] = tested on: RAW-Dual (murine macrophage reporter line); assay: NF-kB reporter (SEAP) activity fold change vs agonist alone; higher = enhanced NF-kB activity
Method in brief: (§1)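 Compound reached 10 μM final in each well by pin transfer, onto RAW-Dual murine macrophage reporter cells seeded at 50 000 per well in 384-well plates. After 1 hour at 37 °C, the cells were stimulated overnight with a PRR agonist. SEAP in the supernatant was read with QUANTI-Blue at 620 nm absorbance for NF-κB, and Lucia luciferase was read with QUANTI-Luc luminescence for IRF. Each signal was turned into fold change against the mean agonist-only control on the same plate, and two replicate plates were averaged with propagated errors.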

[2] = tested on: RAW-Dual (murine macrophage reporter line); assay: IRF reporter (Lucia luciferase) activity fold change vs agonist alone; higher = enhanced IRF activity
Method in brief: as §1

[3] = tested on: RAW-Dual (murine macrophage reporter line); assay: viability score (confluency relative to resting cells, overnight) (fraction); higher = more viable, active = viable (0.7 or more)
Method in brief: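 RAW-Dual macrophages in 384-well plates were incubated overnight with compound, final concentration 10 μM. Confluency images from IncuCyte were processed in IncuCyte software into two masks covering all imaged wells. The viability score is each well's confluency relative to resting cells, and a compound met the cutoff when both masks exceeded 70% of resting cells.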

[4] = agonist: CpG ODN 1826 0.5 ug/mL

Compound | NF-kB reporter [1, 4] | NF-kB reporter ([1]; agonist: LPS 0.1 ug/mL) | NF-kB reporter ([1]; agonist: MPLA […]) | IRF reporter ([2]; agonist: 3'3'-cGAMP 10 ug/mL) | IRF reporter ([2]; agonist: LPS 0.1 ug/mL) | IRF reporter ([2]; agonist: MPLA […]) | viability score [3]
Clc1cnc(NC2CCN(c3ncnc4c3CCCC4)CC2)nc1 | 0.969 ± 0.043 | 1.08 ± 0.089 | 1.55 ± 0.24 | 0.698 ± 0.032 | 1.16 ± 0.21 | 1.29 ± 0.47 | 0.954 (active)
NC(Cc1cc(I)c(Oc2cc(I)c(O)c(I)c2)c(I)c1)C(=O)O (configuration not stated) | 0.948 ± 0.23 | 0.984 ± 0.098 | 0.94 ± 0.073 | 0.901 ± 0.036 | 1.18 ± 0.2 | 1.12 ± 0.14 | 1 (active)
CC(C(=O)N1CCN(S(=O)(=O)C2CC2)CC1)n1nc2c(cc1=O)CCC2 (configuration not stated) | 0.928 ± 0.086 | 1.06 ± 0.095 | 0.934 ± 0.082 | 0.977 ± 0.091 | 0.964 ± 0.1 | 0.904 ± 0.19 | 1.01 (active)
O=C(CCCCC(=O)NN=Cc1cccc(O)c1)NN=Cc1cccc(O)c1 | 1.05 ± 0.093 | 1.08 ± 0.081 | 0.935 ± 0.12 | 0.955 ± 0.032 | 1.41 ± 0.15 | 1.16 ± 0.17 | 1 (active)
S=C(NCc1ccc2c(c1)OCO2)N1CCN(c2ncnc3c2oc2ccccc23)CC1 | 0.943 ± 0.19 | 1.6 ± 0.5 | 2.24 ± 0.18 | 0.623 ± 0.021 | 1.35 ± 0.27 | 1.96 ± 0.42 | 0.958 (active)
O=C(NCC(F)(F)F)c1ccc(OCC2CCOCC2)nc1 | 0.911 ± 0.044 | 0.87 ± 0.093 | 1.09 ± 0.064 | 0.937 ± 0.044 | 1.3 ± 0.24 | 1.51 ± 0.46 | 0.993 (active)
CNCCC(Oc1ccc(C(F)(F)F)cc1)c1ccccc1.Cl (configuration not stated) | 0.766 ± 0.072 | 0.848 ± 0.087 | 1.33 ± 0.19 | 1.04 ± 0.13 | 0.972 ± 0.056 | 0.9 ± 0.19 | 0.379 (inactive)
COc1ccc(-c2coc3cc(O)ccc3c2=O)cc1 | 0.956 ± 0.29 | 1.1 ± 0.1 | 0.992 ± 0.13 | 0.904 ± 0.034 | 1.06 ± 0.1 | 1.05 ± 0.17 | 1.01 (active)
O=C(CSc1nnc(COc2ccc(Cl)cc2)o1)N1CCCc2ccccc21 | 0.883 ± 0.044 | 1.12 ± 0.11 | 0.853 ± 0.086 | 0.885 ± 0.044 | 0.823 ± 0.05 | 0.866 ± 0.29 | 1.01 (active)
CC1=C(C(=O)Nc2cccc(C)n2)C(c2cccs2)C2=C(CC(C)(C)CC2=O)N1 (configuration not stated) | 1.03 ± 0.18 | 1.09 ± 0.14 | 0.869 ± 0.069 | 0.913 ± 0.027 | 1.2 ± 0.12 | 1.25 ± 0.16 | 1 (active)
CCCCSc1nnc2c(n1)OC(c1cccc(F)c1)Nc1ccc(Br)cc1-2 (configuration not stated) | 1.07 ± 0.18 | 1.01 ± 0.078 | 0.951 ± 0.083 | 0.914 ± 0.036 | 1.24 ± 0.13 | 1.13 ± 0.12 | 1 (active)
CN(C)C(CNC(=O)NCc1ccc(Cl)cc1)c1ccc2c(c1)CCO2 (configuration not stated) | 0.616 ± 0.1 | 1.17 ± 0.091 | 0.937 ± 0.1 | 0.854 ± 0.026 | 1.2 ± 0.23 | 1.4 ± 0.14 | 1 (active)
Cc1nc(C(=O)NCC(=O)O)c(O)c2ccc(Oc3ccccc3)cc12 | 0.856 ± 0.12 | 1.05 ± 0.39 | 0.94 ± 0.053 | 0.925 ± 0.04 | 1.09 ± 0.25 | 0.97 ± 0.28 | 0.996 (active)
CC1(C)Cc2cccc(OCC(=O)NCc3ccccn3)c2O1 | 0.948 ± 0.064 | 1 ± 0.1 | 0.986 ± 0.045 | 0.896 ± 0.034 | 1.02 ± 0.048 | 0.906 ± 0.087 | 0.996 (active)
O=Cc1ccc(OC(=O)c2cccc(C(=O)Oc3ccc(C=O)cc3)c2)cc1 | 0.813 ± 0.064 | 0.851 ± 0.052 | 1.02 ± 0.092 | 0.975 ± 0.064 | 1.52 ± 0.088 | 1.69 ± 0.14 | 0.989 (active)
CCOC(=O)C(CCc1ccccc1)NC1CCc2ccccc2N(CC(=O)O)C1=O.Cl (configuration not stated) | 1.13 ± 0.28 | 1.04 ± 0.072 | 1.05 ± 0.079 | 0.967 ± 0.04 | 1.24 ± 0.15 | 1.33 ± 0.21 | 1 (active)
CCOc1ccccc1OCCOCCOc1ccc(Br)cc1Cl | 0.905 ± 0.051 | 0.9 ± 0.13 | 1.22 ± 0.044 | 0.876 ± 0.034 | 0.979 ± 0.088 | 1.02 ± 0.12 | 0.992 (active)
Cc1ccc(Nc2nc(Cl)nc(Nc3ccc(C(C)C)cc3)n2)cc1 | 0.851 ± 0.067 | 1.06 ± 0.078 | 1.19 ± 0.13 | 0.828 ± 0.045 | 1.1 ± 0.19 | 1.33 ± 0.32 | 1.03 (active)
Cl.Cl.OCCN1CCN(CC/C=C2/c3ccccc3Sc3ccc(C(F)(F)F)cc32)CC1 | 1.01 ± 0.046 | 1.03 ± 0.13 | 1.04 ± 0.1 | 0.959 ± 0.058 | 1.13 ± 0.23 | 1.22 ± 0.28 | 1.02 (active)
Cc1ccc(Sc2ccccc2N2CCNCC2)c(C)c1 | 0.415 ± 0.1 | 1.22 ± 0.065 | 2.11 ± 0.33 | 0.462 ± 0.015 | 2.25 ± 0.3 | 2.42 ± 0.23 | 0.622 (inactive)
C=CCc1ccc(O)c(OC)c1 | 1.05 ± 0.29 | 0.913 ± 0.095 | 1.14 ± 0.097 | 0.524 ± 0.019 | 1.05 ± 0.14 | 1.01 ± 0.12 | 0.659 (inactive)
CCN1CCN(c2nc3c(c(=O)[nH]c(=O)n3C)n2CC(O)COc2cc(C)ccc2C(C)C)CC1 (configuration not stated) | 1.18 ± 0.067 | 1.08 ± 0.086 | 1.2 ± 0.064 | 1.1 ± 0.061 | 1.38 ± 0.14 | 1.48 ± 0.31 | 0.956 (active)
CCCC(C(=O)OCCN(CC)CC)(c1ccccc1)c1ccccc1.Cl | 0.851 ± 0.066 | 0.924 ± 0.11 | 0.978 ± 0.084 | 0.972 ± 0.055 | 1.03 ± 0.27 | 1.03 ± 0.39 | 1.02 (active)
Nc1ncnc2c1ncn2[C@@H]1O[C@H](COP(=O)(O)O)[C@@H](O)[C@H]1O [Prestw-356] | 1.37 ± 0.16 | 1.09 ± 0.11 | 1.23 ± 0.12 | 1.32 ± 0.069 | 1.21 ± 0.16 | 1.36 ± 0.28 | 1.03 (active)
CCOC(=O)C1=C(COCCN)NC(C)=C(C(=O)OC)C1c1ccccc1Cl (configuration not stated) | 0.533 ± 0.055 | 0.899 ± 0.052 | 1.55 ± 0.14 | 1.58 ± 0.1 | 1.34 ± 0.12 | 1.13 ± 0.095 | 0.589 (inactive)
O=S1(=O)N=C(NN=Cc2ccccc2O)c2ccccc21 | 1 ± 0.081 | 0.95 ± 0.14 | 1.1 ± 0.12 | 1 ± 0.049 | 1.25 ± 0.16 | 1.46 ± 0.25 | 1.03 (active)
